Tests used:
Test in all cases: SPOT peptide array binding signal intensity (averaged, normalized) (arbitrary units (background-subtracted, floor 0; scale differs between SH3 domains)); higher = stronger binding of the SH3 domain to the peptide
[1] = target: AgAbp1
Summary of the method: (§1)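 GST-fused SH3 domains from four yeast species were expressed in E. coli BL21(DE3), purified on glutathione Sepharose and incubated at 10 μg/ml overnight at 4°C in TBS-based blocking buffer on cellulose membranes carrying synthetic 15-mer peptides, with cysteines replaced by serines. Bound protein was detected with anti-GST antibody, an HRP anti-mouse secondary and luminol, then imaged and quantified with Genespotter. Binding signal is the normalized, background-subtracted spot intensity averaged over replicates, in arbitrary units that differ between domains.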

[2] = target: AgBbc1
Summary of the method: as §1

[3] = target: AgBem1-D1
Summary of the method: as §1

[4] = target: AgBzz1-D1
Summary of the method: as §1

[5] = target: AgBzz1-D2
Summary of the method: as §1

[6] = target: AgCyk3
Summary of the method: as §1

[7] = target: AgFus1
Summary of the method: as §1

[8] = target: AgHof1
Summary of the method: as §1

[9] = target: AgHse1
Summary of the method: as §1

[10] = target: AgLsb1
Summary of the method: as §1

[11] = target: AgLsb4
Summary of the method: as §1

[12] = target: AgMyo5
Summary of the method: as §1

[13] = target: AgNbp2
Summary of the method: as §1

[14] = target: AgRvs167
Summary of the method: as §1

[15] = target: AgSho1
Summary of the method: as §1

[16] = target: AgSla1-D1-D2
Summary of the method: as §1

[17] = target: AgSla1-D3
Summary of the method: as §1

[18] = target: CaAbp1-D1
Summary of the method: as §1

[19] = target: CaAbp1-D2
Summary of the method: as §1

[20] = target: CaBbc1
Summary of the method: as §1

[21] = target: CaBem1-D1
Summary of the method: as §1

[22] = target: CaBzz1-D1
Summary of the method: as §1

[23] = target: CaBzz1-D2
Summary of the method: as §1

[24] = target: CaCyk3
Summary of the method: as §1

[25] = target: CaFus1
Summary of the method: as §1

[26] = target: CaHof1
Summary of the method: as §1

[27] = target: CaHse1
Summary of the method: as §1

[28] = target: CaLsb1
Summary of the method: as §1

[29] = target: CaLsb4
Summary of the method: as §1

[30] = target: CaMyo5
Summary of the method: as §1

[31] = target: CaNbp2
Summary of the method: as §1

[32] = target: CaRvs167
Summary of the method: as §1

[33] = target: CaRvs167-3
Summary of the method: as §1

[34] = target: CaSho1
Summary of the method: as §1

[35] = target: CaSla1-D1-D2
Summary of the method: as §1

[36] = target: CaSla1-D3
Summary of the method: as §1

[37] = target: ScAbp1
Summary of the method: as §1

[38] = target: ScBbc1
Summary of the method: as §1

[39] = target: ScBem1-D1
Summary of the method: as §1

[40] = target: ScBzz1-D1
Summary of the method: as §1

[41] = target: ScBzz1-D2
Summary of the method: as §1

[42] = target: ScCyk3
Summary of the method: as §1

[43] = target: ScFus1
Summary of the method: as §1

[44] = target: ScHof1
Summary of the method: as §1

[45] = target: ScHse1
Summary of the method: as §1

[46] = target: ScLsb1
Summary of the method: as §1

[47] = target: ScLsb2
Summary of the method: as §1

[48] = target: ScLsb3
Summary of the method: as §1

[49] = target: ScLsb4
Summary of the method: as §1

[50] = target: ScMyo3
Summary of the method: as §1

[51] = target: ScMyo5
Summary of the method: as §1

[52] = target: ScNbp2
Summary of the method: as §1

[53] = target: ScPex13
Summary of the method: as §1

[54] = target: ScRvs167
Summary of the method: as §1

[55] = target: ScSho1
Summary of the method: as §1

[56] = target: ScSla1-D1-D2
Summary of the method: as §1

[57] = target: ScSla1-D3
Summary of the method: as §1

[58] = target: SpAbp1-D1
Summary of the method: as §1

[59] = target: SpBbc1
Summary of the method: as §1

[60] = target: SpBzz1-D1
Summary of the method: as §1

[61] = target: SpBzz1-D2
Summary of the method: as §1

[62] = target: SpCyk3
Summary of the method: as §1

[63] = target: SpHof1
Summary of the method: as §1

[64] = target: SpHof1-2
Summary of the method: as §1

[65] = target: SpHof1-3
Summary of the method: as §1

[66] = target: SpHse1
Summary of the method: as §1

[67] = target: SpLsb1
Summary of the method: as §1

[68] = target: SpLsb4
Summary of the method: as §1

[69] = target: SpMyo1
Summary of the method: as §1

[70] = target: SpNbp2
Summary of the method: as §1

[71] = target: SpPex13
Summary of the method: as §1

[72] = target: SpRvs167
Summary of the method: as §1

[73] = target: SpSla1-D1-D2
Summary of the method: as §1

[74] = target: SpSla1-D3
Summary of the method: as §1

B1: unnamed (peptide)
chain: IRMPSNPALPKKLLN
[1]
  SPOT peptide array binding signal intensity: 194
[2]
  SPOT peptide array binding signal intensity: 40
[3]
  SPOT peptide array binding signal intensity: 431
[4]
  SPOT peptide array binding signal intensity: 10
[5]
  SPOT peptide array binding signal intensity: 10
[6]
  SPOT peptide array binding signal intensity: 1
[7]
  SPOT peptide array binding signal intensity: 806
[8]
  SPOT peptide array binding signal intensity: 59.5
[9]
  SPOT peptide array binding signal intensity: 367
[10]
  SPOT peptide array binding signal intensity: 2.5
[11]
  SPOT peptide array binding signal intensity: 21.5
[12]
  SPOT peptide array binding signal intensity: 1.75
[13]
  SPOT peptide array binding signal intensity: 308
[14]
  SPOT peptide array binding signal intensity: 2.33
[15]
  SPOT peptide array binding signal intensity: 852
[16]
  SPOT peptide array binding signal intensity: 16
[17]
  SPOT peptide array binding signal intensity: 7.5
[18]
  SPOT peptide array binding signal intensity: 616
[19]
  SPOT peptide array binding signal intensity: 1080
[20]
  SPOT peptide array binding signal intensity: 126
[21]
  SPOT peptide array binding signal intensity: 444
[22]
  SPOT peptide array binding signal intensity: 314
[23]
  SPOT peptide array binding signal intensity: 247
[24]
  SPOT peptide array binding signal intensity: 15
[25]
  SPOT peptide array binding signal intensity: 1400
[26]
  SPOT peptide array binding signal intensity: ≤ 0
[27]
  SPOT peptide array binding signal intensity: 504
[28]
  SPOT peptide array binding signal intensity: 15.5
[29]
  SPOT peptide array binding signal intensity: 692
[30]
  SPOT peptide array binding signal intensity: 97.5
[31]
  SPOT peptide array binding signal intensity: 1060
[32]
  SPOT peptide array binding signal intensity: 65.7
[33]
  SPOT peptide array binding signal intensity: 3.5
[34]
  SPOT peptide array binding signal intensity: 2070
[35]
  SPOT peptide array binding signal intensity: 476
[36]
  SPOT peptide array binding signal intensity: 424
[37]
  SPOT peptide array binding signal intensity: 104
[38]
  SPOT peptide array binding signal intensity: 9.5
[39]
  SPOT peptide array binding signal intensity: 2
[40]
  SPOT peptide array binding signal intensity: 17
[41]
  SPOT peptide array binding signal intensity: 29
[42]
  SPOT peptide array binding signal intensity: 6
[43]
  SPOT peptide array binding signal intensity: 805
[44]
  SPOT peptide array binding signal intensity: 5.5
[45]
  SPOT peptide array binding signal intensity: 89.5
[46]
  SPOT peptide array binding signal intensity: 102
[47]
  SPOT peptide array binding signal intensity: ≤ 0
[48]
  SPOT peptide array binding signal intensity: 769
[49]
  SPOT peptide array binding signal intensity: 296
[50]
  SPOT peptide array binding signal intensity: 35.2
[51]
  SPOT peptide array binding signal intensity: 2
[52]
  SPOT peptide array binding signal intensity: 509
[53]
  SPOT peptide array binding signal intensity: 195
[54]
  SPOT peptide array binding signal intensity: 32.5
[55]
  SPOT peptide array binding signal intensity: 1060
[56]
  SPOT peptide array binding signal intensity: 544
[57]
  SPOT peptide array binding signal intensity: 277
[58]
  SPOT peptide array binding signal intensity: 268
[59]
  SPOT peptide array binding signal intensity: 5
[60]
  SPOT peptide array binding signal intensity: 700
[61]
  SPOT peptide array binding signal intensity: 41
[62]
  SPOT peptide array binding signal intensity: 4
[63]
  SPOT peptide array binding signal intensity: 53.2
[64]
  SPOT peptide array binding signal intensity: 30
[65]
  SPOT peptide array binding signal intensity: 22.8
[66]
  SPOT peptide array binding signal intensity: 294
[67]
  SPOT peptide array binding signal intensity: 16.8
[68]
  SPOT peptide array binding signal intensity: 1170
[69]
  SPOT peptide array binding signal intensity: 67.5
[70]
  SPOT peptide array binding signal intensity: 241
[71]
  SPOT peptide array binding signal intensity: 136
[72]
  SPOT peptide array binding signal intensity: 107
[73]
  SPOT peptide array binding signal intensity: 17.5
[74]
  SPOT peptide array binding signal intensity: 477
